A short description of experiment [1]: qHTS of pediatric cancer cell lines to identify multiple opportunities for drug repurposing: Primary screen for DAOY cells (AID 1347090). Further: nearly all actives have a fitted effect of over 55% in size. Further: potency means the concentration at half of the fitted maximal effect. The essentials:
(§1)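 Viability measured as metabolically active cells via CellTiter-Glo luminescence following 48 hours of compound exposure, 11-point dilutions in confirmatory testing. 500-1,000 cells/well plated 5 hours before dosing; controls were DMSO and 2.3 µM bortezomib.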
(In general: qHTS replaces the single test concentration by a dilution series.)

A short description of experiment [2]: qHTS of pediatric cancer cell lines to identify multiple opportunities for drug repurposing: Primary screen for SJ-GBM2 cells (AID 1347091). Further: potency means the concentration at half of the fitted maximal effect. The essentials: as §1
Experiment [3] is described as follows: qHTS of pediatric cancer cell lines to identify multiple opportunities for drug repurposing: Primary screen for SK-N-MC cells (AID 1347093). Further: potency means the concentration at half of the fitted maximal effect. The essentials: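 Metabolically active cells were quantified by ATP-dependent luminescence (CellTiter-Glo, 15 min at room temperature) following 48 h treatment. Cells had been plated at 500-1,000 per well and settled for 5 h beforehand.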

The nature of experiment [4]: qHTS of pediatric cancer cell lines to identify multiple opportunities for drug repurposing: Primary screen for BT-37 cells (AID 1347094). Further: potency means the concentration at half of the fitted maximal effect. In short, it runs like this: (§2)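 Phenotypic viability qHTS, 48 h compound exposure, CellTiter-Glo luminescence read-out; multi-concentration dosing so that potency and efficacy derive directly from the primary screen's curves.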
Experiment [5] in a line: qHTS of pediatric cancer cell lines to identify multiple opportunities for drug repurposing: Primary screen for Saos-2 cells (AID 1347097). Further: nearly all actives have a fitted effect of over 40% in size. Further: potency means the concentration at half of the fitted maximal effect. In short, it runs like this: as §2
A short description of experiment [6]: qHTS of pediatric cancer cell lines to identify multiple opportunities for drug repurposing: Primary screen for SK-N-SH cells (AID 1347098). Further: nearly all actives have a fitted effect of over 65% in size. Further: potency means the concentration at half of the fitted maximal effect. In short, it runs like this:
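Cells (500-1,000/well) rested 5 h, then received compounds for 48 h; metabolically active cells were measured by CellTiter-Glo luminescence. Final concentrations spanned up to 46 µM (MIPE, 11-point) or 0.59 nM-46 µM (NPC, 8-point) in primary screens, 11-point in follow-ups.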

Experiment [7] is described as follows: qHTS of pediatric cancer cell lines to identify multiple opportunities for drug repurposing: Primary screen for NB-EBc1 cells (AID 1347095). Further: potency means the concentration at half of the fitted maximal effect. In short, it runs like this:
as §2

Experiment [8] can be described thus: qHTS of pediatric cancer cell lines to identify multiple opportunities for drug repurposing: Primary screen for U-2 OS cells (AID 1347096). Further: nearly all actives have a fitted effect of over 50% in size. Further: potency means the concentration at half of the fitted maximal effect. In short, it runs like this:
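Viability after 48 h compound treatment at 37C, 500-1,000 cells/well, read as ATP luminescence with CellTiter-Glo. Primary screens used 11-point (MIPE, 0.78 nM-46 µM) or 8-point (NPC, 0.59 nM-46 µM) final concentrations; follow-up screens used 11-point dilutions.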

A short description of experiment [9]: qHTS of pediatric cancer cell lines to identify multiple opportunities for drug repurposing: Primary screen for NB1643 cells (AID 1347099). Further: nearly all actives have a fitted effect of over 50% in size. Further: potency means the concentration at half of the fitted maximal effect. In short, it runs like this:
as §2

The nature of experiment [10]: qHTS of pediatric cancer cell lines to identify multiple opportunities for drug repurposing: Primary screen for A673 cells (AID 1347092). Further: nearly all actives have a fitted effect of over 45% in size. The essentials: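 A673 cells (500-1,000 cells/well in growth media) were pre-incubated 5 h at 37 degrees C, then exposed to compounds for 48 h. Viability was read as CellTiter-Glo luminescence; concentration-response curves came directly from the primary screen.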

Each structure is given as a SMILES string. Inconclusive results are not listed. The source made the active and inactive calls. The call rests on the fitted dose curve; in most records, active means well fitted curve in the direction sought with a large enough effect; inconclusive means small, poorly fitted or top-dose-only effect, or another doubt; inactive means no such curve, though single readings can be large; an effect the other way counts as inactive or inconclusive. Numbered stars: 1 amine (or outer) side, 2 acyl side, 3 side chain; on linkers, the order of the positions; unused ones are H or OH. Bridge positions count the residues as written; N and C are the ends. Square brackets hold non-standard residues; d marks the D form. Peptide text beside a SMILES is read from it. I, II: the chains in the order shown. Actinocin(9to1) = Cc1c2oc3c(C)ccc(C(=O)[*:1])c3nc-2c(C(=O)[*:2])c(N)c1=O; NMeV = CN[C@H](C(=O)O)C(C)C; Sar = CNCC(=O)O

In the case of `CCCCCCCCCCCCCCCCOP(=O)([O-])OCC[N+](C)(C)C`, the Potency result in [1], in experiment [4] and in experiment [5] was “inactive” in each case. Moreover, the values for the Potency in experiment [2], in experiment [3] and in experiment [6] were 8.41 µM (active), 6.68 µM (active) and 13.7 µM (active), respectively.

Regarding `CC(C)N=C(N)/N=C(\N)Nc1ccc(Cl)cc1`, the Potency entry in [1], in experiment [2], in [4], in [7], in experiment [8] and in experiment [9] was “inactive” throughout.

For the compound `CC(=O)N(O)CCCCCNC(=O)CCC(=O)N(O)CCCCCNC(=O)CCC(=O)N(O)CCCCCN`, the figures for the Potency in experiment [1], in experiment [4] and in [6] were 8.41 µM (active), 12.3 µM (active) and 5.45 µM (active), respectively. Besides, the Potency entry in [10] and in experiment [5] was “inactive” throughout.

On to `Nc1ccc(C(=O)Nc2ccccc2N)cc1`, for which the Potency in [1] was 16.8 µM (active); in experiment [2], 13.3 µM (active); in experiment [3], 3.76 µM (active); in experiment [4] it was 17.4 µM (active); in experiment [7], 3.76 µM (active); in experiment [9] it was 7.5 µM (active).

In the case of `O=C(N/N=C/c1ccccc1O)c1ccncc1`, the Potency in [1] was 4.22 µM (active); in experiment [4] it was 11 µM (active); in [7], 18.8 µM (active); in experiment [9], 3.35 µM (active).

With `Cc1c(C)n(Cc2ccccc2)c2ccc(C(=O)OCCN(C)C)cc12`, the Potency entry in [1], in experiment [10], in experiment [4], in [8] and in [9] was “inactive” throughout.

For the compound `CN1CCN(CCCN2c3ccccc3Sc3ccc(S(=O)(=O)N(C)C)cc32)CC1`, the Potency result in [1], in experiment [7], in experiment [8] and in [9] was “inactive” each time. Moreover, the Potency in [2] is 18.8 µM (active); in experiment [6], 15.4 µM (active).

For `O=C1[C@H]2CCCC[C@H]2C(=O)N1CCCCN1CCN(c2nsc3ccccc23)CC1`, the Potency result in experiment [1], in [3], in experiment [4], in experiment [8], in experiment [6] and in experiment [9] was “inactive” each time.

For the compound `Cc1c2oc3c(C)ccc(C(=O)N[C@@H]4C(=O)N[C@H](C(C)C)C(=O)N5CCC[C@H]5C(=O)N(C)CC(=O)N(C)[C@@H](C(C)C)C(=O)O[C@@H]4C)c3nc-2c(C(=O)N[C@@H]2C(=O)N[C@H](C(C)C)C(=O)N3CCC[C@H]3C(=O)N(C)CC(=O)N(C)[C@@H](C(C)C)C(=O)O[C@@H]2C)c(N)c1=O` (I: T[dV]P[Sar][NMeV] / II: T[dV]P[Sar][NMeV]; ester I:1-I:C, II:1-II:C; linker I:N-II:N via Actinocin(9to1)), the Potency was 0.0211 µM (active) in [1]; 0.0027 µM (active) in experiment [3]; 0.0028 µM (active) in [4]; 0.0422 µM (active) in [8]; 0.0841 µM (active) in experiment [5]; 0.0034 µM (active) in experiment [6].

For the compound `Clc1ccc2c(c1)CCc1cccnc1C2=C1CCNCC1`, the Potency result in experiment [1], in experiment [3], in experiment [4], in experiment [7], in [8] and in experiment [9] was “inactive” throughout.

Regarding `O=c1c(-c2ccccc2)c1-c1ccccc1`, the Potency was 21.1 µM (active) in experiment [1], 6.68 µM (active) in [3], 11.9 µM (active) in experiment [5] and 8.41 µM (active) in experiment [9].

In the case of `CCN(CCCCOC(=O)c1ccc(OC)c(OC)c1)C(C)Cc1ccc(OC)cc1` (stereo not drawn), the Potency entry in experiment [1], in experiment [10], in experiment [3], in [7], in experiment [8] and in experiment [9] was “inactive” in each case.

Take `CCN(CC)CCOC(=O)C(c1ccccc1)C1CCCCC1` (stereo not drawn): the Potency result in experiment [1], in experiment [10], in experiment [8] and in experiment [9] was “inactive” each time. The Potency in experiment [5] is 23.7 µM (active); in experiment [6], 30.7 µM (active).

Consider `CCCN1CCCC[C@H]1C(=O)Nc1c(C)cccc1C`, for which the Potency entry in [1], in experiment [2], in [3], in [4], in experiment [8] and in [5] was “inactive” throughout. The Potency result in [6] and in [9] was “inactive” each time.

For the compound `CC/C(=C(/CC)c1ccc(O)cc1)c1ccc(O)cc1`, the values for the Potency in experiment [1], in experiment [3] and in experiment [6] were 21.1 µM (active), 6.68 µM (active) and 5.45 µM (active), respectively. In addition, the Potency result in experiment [8] is “inactive”.

`CCOC(=O)COc1ccc2c(C)c(CCN(CC)CC)c(=O)oc2c1Cl`: the Potency result in experiment [1], in experiment [10], in [3], in experiment [4], in experiment [5] and in experiment [6] was “inactive” in each case. In addition, the Potency entry in experiment [9] is “inactive”.

Consider `Cc1ccc(O)c2ncccc12`, for which the Potency in experiment [1] was 3.35 µM (active); in experiment [3], 2.99 µM (active); in experiment [5], 21.1 µM (active); in experiment [6], 7.7 µM (active); in experiment [9], 2.37 µM (active). Moreover, the Potency result in [2] is “inactive”.

Regarding `Cc1c(C)n(CCN(C)C)c2ccc(C(=O)OCCN(C)C)cc12`, the Potency result in experiment [1], in experiment [2], in experiment [4], in experiment [7], in experiment [8] and in experiment [5] was “inactive” in each case. Also, in [9], the Potency result was “inactive”.

Regarding `C[C@H]1C[C@H]2[C@@H]3CCC4=CC(=O)C=C[C@]4(C)[C@@]3(Cl)[C@@H](O)C[C@]2(C)[C@@]1(O)C(=O)CO`, the Potency result in experiment [1], in [10], in experiment [4], in experiment [7], in [8] and in experiment [5] was “inactive” each time. Moreover, the Potency result in experiment [6] and in [9] was “inactive” in each case. For the same compound, the Potency in experiment [3] is 15 µM (active).
